Laboratory results reported in PubChem BioAssay (NCI).
About 83,000 compounds went through this panel and 20% of them were active in at least one assay; those are over-represented in the sample as a whole.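 Cells were grown in 96-well plates and exposed to the test compound at a single concentration for 48 hours; results are reported as percent growth, with values below 10 considered active.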 Values without a mark were called inactive. Activity calls are given as the source filed them.

Tests used:
Assay in all cases: NCI-60 one-dose screen, 48 h (100 = growth as untreated, 0 = no growth, -100 = all killed)
Conditions in all cases: 10 µM
NCI-H23 lung = test system: NCI-H23 lung
NCI-H226 lung = test system: NCI-H226 lung
NCI-H322M lung = test system: NCI-H322M lung
HOP-62 NSCLC = test system: HOP-62 NSCLC
NCI-H460 lung = test system: NCI-H460 lung
HOP-92 NSCLC = test system: HOP-92 NSCLC
NCI-H522 lung = test system: NCI-H522 lung
A549/ATCC NSCLC = test system: A549/ATCC NSCLC
786-0 renal = test system: 786-0 renal
COLO 205 colon = test system: COLO 205 colon
DU-145 prostate = test system: DU-145 prostate
K-562 leukemia = test system: K-562 leukemia
MALME-3M melanoma = test system: MALME-3M melanoma
MDA-MB-231 breast = test system: MDA-MB-231 breast
SF-268 CNS = test system: SF-268 CNS
SF-295 CNS = test system: SF-295 CNS
SF-539 CNS = test system: SF-539 CNS
UACC-257 melanoma = test system: UACC-257 melanoma
M14 melanoma = test system: M14 melanoma
RXF 393 renal = test system: RXF 393 renal

| SMILES | growth (NCI-H23 lung) | growth (NCI-H226 lung) [%] | growth (NCI-H322M lung) | growth (HOP-62 NSCLC) | growth (NCI-H460 lung) | growth (HOP-92 NSCLC) | growth (NCI-H522 lung) | growth (A549/ATCC NSCLC) | growth (786-0 renal) | growth (COLO 205 colon) | growth (DU-145 prostate) | growth (K-562 leukemia) | growth (MALME-3M melanoma) | growth (MDA-MB-231 breast) | growth (SF-268 CNS) | growth (SF-295 CNS) | growth (SF-539 CNS) | growth (UACC-257 melanoma) | growth (M14 melanoma) | growth (RXF 393 renal) |
| --- | --- | --- | --- | --- | --- | --- | --- | --- | --- | --- | --- | --- | --- | --- | --- | --- | --- | --- | --- | --- |
| O=c1oc2c3ccc4cnccc4c3[nH]c2c2ccccc12 | 65% | 77.1 | 78.6% | 70.8% | 5.33% (active) | 49.2% | -11.5% (active) | 0.199% (active) | 12.2% | -57.2% (active) | 16.9% | 21.1% | -80.8% (active) | 68.2% | 23% | 75.6% | -72.1% (active) | 1.25% (active) | 67.3% |  |
| COc1cccc2c1O/C(=C\c1ccc([N+](=O)[O-])s1)C2=O | 71.8% | 97.1 | 82% | 92.4% | 70.9% | 14.6% | -65% (active) | 78.5% | 103% | 67.3% | 80.4% | 8.38% (active) | 88.6% | 55.4% | 12.5% | 97.2% | 55.7% | 65.2% | 48.1% | 25.7% |
| Cc1cc(=O)oc2cc(OCc3cn(CC(O)CO)nn3)ccc12 (centres undefined) | 94.1% | 104 | 109% | 103% | 111% | 111% | 107% | 105% | 111% | 108% | 103% | 96.1% | 109% | 104% | 109% | 107% | 95.9% | 112% | 106% |  |
| CCCCCCCCCCCCCC[n+]1ccc(C)cc1 | -19% (active) | 31.7 | 5.57% (active) | -39.2% (active) | -74.1% (active) | -49.7% (active) | -11.8% (active) | -30.5% (active) | -3.94% (active) | -89.9% (active) | 5.11% (active) | 9.19% (active) |  | -40.2% (active) | -32.4% (active) | -67.1% (active) | -33.5% (active) | -21.6% (active) |  | -19.6% (active) |
| O=[N+]([O-])C1CC2C=CC1C2 (centres undefined) | 100% | 94.9 | 91.1% | 93.3% | 108% | 110% | 101% | 92.3% | 90.4% | 115% | 94.7% | 101% |  | 111% | 89.6% | 92.8% | 102% | 105% | 98.7% | 99% |
| CN(C)CCCN1c2ccccc2Sc2ccc(C(F)(F)F)cc21 | 47% | 54.7 | 37.1% | 37.2% | 13.8% | -9.96% (active) | -15.2% (active) | 53.3% | 9.65% (active) | -77.8% (active) | 50.3% | -46.2% (active) | -80.6% (active) | 4.03% (active) | 16.8% | -2.18% (active) | 3.74% (active) | 6.53% (active) | -84.6% (active) |  |
| O=C(Nc1ccc(Oc2ccc(Nc3nc4ccccc4s3)cc2)cc1)Nc1ccc(Cl)c(Cl)c1 | 8.31% (active) | 46.5 | 56.6% | 47% | 15.8% | 37.9% | 7.82% (active) | 32.8% | 43.3% | 31.1% | 39.1% | 21.9% | 47.9% | 22.8% | 35.9% | 17.8% | 50.9% | 61.3% | 26.3% | 56.5% |
| COc1ccc(-c2csc(-c3cc(Cl)cc(Cl)c3Cl)n2)cc1 | 91.4% | 88.9 | 98.6% | 91.1% | 97.9% | 85.8% | 81.8% | 54.5% | 111% | 91.6% | 99.8% | 83.9% | 77.7% | 73.6% | 97.1% | 103% | 94.8% | 46.2% | 97.7% |  |
| CCc1nn2c(-c3ccccc3)c(-c3cc(OC)c(OC)c(OC)c3)nc2s1 | 98.3% | 84.6 | 82.4% | 98.7% | 88.3% | 49.8% | 70.9% | 92.1% | 76.5% | 84.9% | 102% | 92.1% | 62.4% | 76.8% | 96% | 89.1% | 97.3% | 107% | 99.1% | 88.9% |
| O=C(Nc1cccc(-c2nc3ccccc3[nH]2)c1)c1cccc(NC(=O)c2ccco2)c1 | 98% | 90.1 | 94.1% | 73.2% | 91.6% | 38.8% | 98.5% | 82.7% | 67% | 31.4% | 103% | 2.96% (active) | 73.9% | 34.6% | 75.7% | 80.3% | 64.9% | -20.2% (active) | 3.76% (active) | 67.6% |
| COc1ccc2nc(/C=C/c3ccc(N(C)C)cc3)sc2c1 | 89.5% | 99.5 | 99.6% | 108% | 110% | 93.3% | 90.6% | 105% | 93% | 145% | 111% | 73.5% | 97.4% | 95.6% | 102% | 93.1% | 103% | 119% | 103% |  |
| O=C1c2cc(Cl)ccc2-c2c(O)cc(Cl)cc21 | 49.3% | 94 | 109% | 89.6% | 99.5% | 52.8% | 76.2% | 105% | 103% | 92% | 98.8% | 57.2% |  | 79.2% | 86.1% | 99.1% | 80.7% | 105% |  | 68.8% |
| Cc1ccc([P+](Cc2ccccc2)(c2ccccc2)c2ccccc2)cc1 | 12.4% | 28.3 | 16.2% | 23.7% | 12.4% | -25.3% (active) | -21.6% (active) | 18.1% | 21.3% | -68.9% (active) | 32.3% | 2.63% (active) | -10.8% (active) | 17.8% | 28.4% | -6.8% (active) | 23% | -28.6% (active) | 3.22% (active) | 45.7% |
| CC(=O)OC1Oc2ccccc2-c2oc(=O)c(-c3ccc(F)cc3)cc21 (centres undefined) | 92.5% | 91.9 | 107% | 101% | 94.4% | 112% | 42.5% | 57.8% | 95.4% | 108% | 92.4% | 87.7% | 99.5% | 73.1% | 81.4% | 89.1% | 86.4% | 58.6% | 100% |  |
| Cc1noc(C)c1-c1ccc2nc(NC(=O)[C@H]3CCN(C#N)C3)cn2c1 | 76.1% | 91.1 | 99.3% | 92.8% | 98.7% | 67.3% | 25.2% | 94.6% | 78.6% | 82.6% | 89.7% | 40.5% | 75.6% | 68.2% | 91.3% | 97% | 82.3% | 82.1% | 77.9% | 83.4% |
| Cc1nc(Nc2nc3ccccc3o2)nc(-c2cccc([N+](=O)[O-])c2)c1C(=O)Nc1ccc(F)c(Cl)c1 | 0.258% (active) | 10.3 | 24.9% | 16% | 2.04% (active) | -38.9% (active) | -20.5% (active) | 5.85% (active) | 18.4% | 9.63% (active) | 18.6% | 4.49% (active) | 6.18% (active) | -17.4% (active) | 11.9% | -40.7% (active) | 25.7% | -11.3% (active) | 15.6% | 29.4% |
